For 8 molecules, relative cell viability results are on record in the supplement of paper PMC9492666.

Details in all cases: 72 h
Assay [1] deals with HCC1937. Kind of assay: relative cell viability, compound alone, vs DMSO (fraction of DMSO control); higher = less growth inhibition.
Assay [2] concerns MDA-MB-231. The assay is described as above.
The subject of assay [3] is HCC1937. Kind of assay: relative cell viability, compound + RSL3, vs DMSO (fraction of DMSO control); higher = less growth inhibition.
Assay [4] deals with MDA-MB-231. Described as above.
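Wherever relative cell viability, compound + RSL3, vs DMSO is given: breast cancer cell viability read out with the CCK-8 kit after co-treatment of each compound with the ferroptosis inducer RSL3.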
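Wherever relative cell viability, compound alone, vs DMSO is given: viability read out with the CCK-8 kit in 96-well plates, screening a set of 303 compounds acting on lipid metabolism targets.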

For `O=C(O)c1cccnc1Nc1cccc(C(F)(F)F)c1` [Niflumic acid], the relative cell viability in assay [1] came to 1.09; in assay [2] it was 0.89.

Regarding `Cc1coc2c1C(=O)C(=O)c1c-2ccc2c(C)cccc12` [Tanshinone I] + COC(=O)c1ccc([C@H]2c3[nH]c4ccccc4c3C[C@H](C(=O)OC)N2C(=O)CCl)cc1 [RSL3], the relative cell viability in assay [3] was 0.218; in assay [4], 0.305.

Consider `COC(=O)c1cc(Cl)c(O)c(S(=O)(=O)Nc2cc(-c3ccccc3)c(F)cc2F)c1` + COC(=O)c1ccc([C@H]2c3[nH]c4ccccc4c3C[C@H](C(=O)OC)N2C(=O)CCl)cc1 [RSL3], for which the relative cell viability was determined as 0.45 in assay [3] and 0.573 in assay [4].

For `Cn1c2cc([S+](C)[O-])sc2c2cnn(Cc3cccc(N)c3)c(=O)c21` (stereo unspecified) + COC(=O)c1ccc([C@H]2c3[nH]c4ccccc4c3C[C@H](C(=O)OC)N2C(=O)CCl)cc1 [RSL3], the relative cell viability was 0.402 in assay [3] and 0.677 in assay [4].

Turning to `COc1ccc2[nH]cc(CCNC(C)=O)c2c1` [Melatonine], the relative cell viability in assay [1] was 0.76; in assay [2], 0.783.

Regarding `O=c1oc2ccccc2cc1O` [3-Hydroxycoumarin] + COC(=O)c1ccc([C@H]2c3[nH]c4ccccc4c3C[C@H](C(=O)OC)N2C(=O)CCl)cc1 [RSL3], the relative cell viability in assay [3] came to 0.587; in assay [4] it was 0.682.

`Nc1ncnc2c1ncn2[C@@H]1O[C@H](COP(=O)(O)O)[C@@H](O)[C@H]1O` [Adenosine 5'-monophosphate] + COC(=O)c1ccc([C@H]2c3[nH]c4ccccc4c3C[C@H](C(=O)OC)N2C(=O)CCl)cc1 [RSL3]: the relative cell viability worked out at 0.597 in assay [3] and 0.485 in assay [4].

With `O=C(OC(C(F)(F)F)C(F)(F)F)N1CCN(Cc2ccc(C(F)(F)F)cc2N2CCCC2)CC1` + COC(=O)c1ccc([C@H]2c3[nH]c4ccccc4c3C[C@H](C(=O)OC)N2C(=O)CCl)cc1 [RSL3], the relative cell viability is 0.928 in assay [3] and 0.613 in assay [4].
